Test results from PubChem BioAssay (NCI).
Compounds without any hit were thinned out: in the full panel of roughly 79,000, 15% have a hit. Rule as the data show it: active = growth inhibition above about 70%; inactive = the rest.

How the values were obtained:
[1] = NCI Yeast Anticancer Drug Screen. Data for the rad50 strain (AID 155);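 also: 0% = growth of vehicle-only cultures of the same strain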; settings: S. cerevisiae rad50 strain growth inhibition; at 50.0 µM; hits give high values
In short: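 Compounds were tested on a yeast strain with an engineered DNA damage repair alteration; the reported value is growth inhibition normalised to vehicle treatment.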

[2] = NCI Yeast Anticancer Drug Screen. Data for the mec2-1 strain (AID 157); settings: S. cerevisiae mec2-1 strain, at 50.0 µM, hits give high values
In short: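 Cells of the genetically defined mec2-1 yeast strain are incubated with test compound. Inhibition of growth is calculated against vehicle-treated controls.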

[3] = NCI Yeast Anticancer Drug Screen. Data for the sgs1 mgt1 strain (AID 161);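 also: 0% = growth of cultures given vehicle only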; settings: S. cerevisiae sgs1 mgt1 strain, at 50.0 µM, hits give high values
In short: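 Genetically altered yeast, compound exposure, growth inhibition relative to vehicle.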

[4] = NCI Yeast Anticancer Drug Screen. Data for the cln2 rad14 strain (AID 165);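 also: 0% = growth equal to vehicle treated cultures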; settings: S. cerevisiae cln2 rad14 strain, at 50.0 µM, hits give high values
In short: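 The screen exposed genetically defined yeast (cln2 rad14) to test compounds and scored growth inhibition relative to vehicle-treated controls.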

[5] = NCI Yeast Anticancer Drug Screen. Data for the bub3 strain (AID 167); settings: S. cerevisiae bub3 mutant strain, at 50.0 µM, hits give high values
In short: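 Growth of a checkpoint-deficient yeast mutant is measured after compound exposure. Values represent inhibition relative to vehicle.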

[6] = NCI Yeast Anticancer Drug Screen. Data for the mlh1 rad18 strain (AID 175); settings: S. cerevisiae mlh1 rad18 strain growth inhibition; at 50.0 µM; hits give high values
In short: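 Compound-treated yeast growth, normalised to vehicle controls. Strain bears defined DNA repair mutations.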

Measured: growth inhibition

CCCCN(CCCC)CC(C)O (stereo unspecified)
inactive: [1] -21.8% | [2] -35.8% | [3] -22.4% | [4] 16.9% | [5] -12.9% | [6] -18.6%

CSCCC(N)C(=O)NCCS(=O)(=O)O (stereo unspecified)
inactive: [1] -22.4% | [2] 1% | [3] 14.8% | [4] -8% | [5] 17.1% | [6] 8.25%

CCOc1nc(C(=O)O)cc2ccsc12
inactive: [1] 1.15% | [2] -6.2% | [3] 5.5% | [4] -48.1% | [5] -43.4% | [6] 0%

O=C(SCc1oc2ccccc2c1O)c1ccccc1
inactive: [1] 12.8% | [2] 13.7% | [3] 16.5% | [4] -3.75% | [5] -7.3% | [6] 13.3%

COc1cc(C(C)S(=O)(=O)c2ccc(C)cc2)ccc1O (stereo unspecified)
inactive: [1] -2.95% | [2] -9.3% | [3] 8.65% | [4] 6.5% | [5] 3.2% | [6] 9.45%

O=C(NC(=O)c1ccc(Cl)c(Cl)c1)Nc1ccc(Cl)cc1
inactive: [1] -1.45% | [2] -13.8% | [3] -6.35% | [4] -32.6% | [5] 11.2% | [6] 8%

CC(OC(C(O)C=O)C(O)C(O)CO)C(=O)N[C@@H](C)C(=O)O (stereo partly specified)
inactive: [1] 6.1% | [2] -8.55% | [3] -0.75% | [4] -2.45% | [5] -9.2% | [6] 25.8%

Cc1nc(Nc2ccc(Cl)c(Cl)c2)sc1C(=O)/C=C/c1ccc2c(c1)OCO2
inactive: [1] 39.5% | [2] 23.1% | [3] 13.6% | [4] -2.2% | [5] -7.75% | [6] 38.3%

O=CC1CCCc2ccccc21 (stereo unspecified)
inactive: [1] 17.1% | [2] -20.5% | [3] -0.7% | [4] -5.7% | [5] 3.9% | [6] 5.6%

Cc1ccc(C(C)(O)C2CC2)cc1 (stereo unspecified)
inactive: [1] -11.4% | [2] -33.8% | [3] -18.4% | [4] 18.6% | [5] -35.8% | [6] 18.1%

O=c1c(O)c(-c2ccc(O)cc2O)oc2cc(O)cc(O)c12
inactive: [1] -8.35% | [2] -29.2% | [3] -3.55% | [4] 3.5% | [5] -19.4% | [6] -26.8%

CCn1c(=O)c2c3cc(OC(C)=O)ccc3oc2c2ccc(OC(C)=O)cc21
inactive: [1] -23.3% | [2] -24.4% | [3] -6.8% | [4] 10.3% | [5] 12.9% | [6] -4.75%

CC1SC2(C(=O)N(CN3CCCCC3)c3ccccc32)N(c2ccccc2)C1=O (stereo unspecified)
inactive: [1] 15.4% | [2] -0.45% | [3] -30.9% | [4] -0.8% | [5] 3.9% | [6] -0.1%

CN(C)c1nc2oc(-c3ccccc3)c(-c3ccccc3)c2c2nnnn12
inactive: [1] 12% | [2] 8.05% | [3] 2.65% | [4] 15.8% | [5] 1.65% | [6] -11.9%

CCc1ccc(-c2c(-c3ccccc3)c(-c3ccccc3)c(-c3ccccc3)c(-c3ccccc3)c2-c2ccccc2)cc1
inactive: [1] 31.1% | [2] 6.3% | [3] 21.9% | [4] 26.1% | [5] -6.3% | [6] 30.9%

c1ccn2cncc2c1
inactive: [1] 17% | [2] 17% | [3] 13.1% | [4] 23.1% | [5] 20.7% | [6] 15.1%

O=[N+]([O-])c1ccc(N=Nc2ccc(O)c3c(O)cc(S(=O)(=O)O)cc23)cc1S(=O)(=O)O
inactive: [1] 30.6% | [2] 9% | [3] 6.85% | [4] -24.8% | [5] -11.4% | [6] 50.1%

CCOc1ccc(N2C(=O)NC3(c4ccccc4)N(C)C(=O)N(C)C23c2ccccc2)cc1 (stereo unspecified)
inactive: [1] -2.7% | [2] -7.95% | [3] 13.8% | [4] 1.3% | [5] 17.1% | [6] -16.8%

CCOCCOC(=O)c1ccc(C(N)=NC2CCCCC2)cc1
inactive: [1] 0.05% | [2] -2.4% | [3] 3.75% | [4] -4.1% | [5] 0.1% | [6] -1.4%

COC(=O)NC(Cc1ccccc1)NC(=O)OC(C)(C)C (stereo unspecified)
inactive: [1] -30.6% | [2] -46% | [3] -20.5% | [4] -0.95% | [5] -4.25% | [6] -12.9%

CC(C)(C)C1CCC(O)(CSc2ccccc2)CC1 (stereo unspecified)
inactive: [1] 6.7% | [2] 1.45% | [3] -1.75% | [4] -1.75% | [5] -6.7% | [6] -10.6%

CSc1nc(NC2OC(CO)C(O)C(O)C2O)c(C=O)c(=O)n1C (stereo unspecified)
inactive: [1] 10% | [2] -0.8% | [3] 10.3% | [4] 4% | [5] 2.45% | [6] 7.75%

CCOC(=O)CC1C(C)C(C)NC(C)C1C (stereo unspecified)
inactive: [1] -1.85% | [2] -24.3% | [3] -20.2% | [4] 12.1% | [5] 2.95% | [6] 5.75%

COc1ccc(CCNC(=O)Cc2ccccc2CCO)cc1OC
inactive: [1] 13.9% | [2] -6.85% | [3] -29.5% | [4] -3.75% | [5] -43.9% | [6] -20.1%

Nc1nc(SCC(=O)O)[nH]c(=O)c1NS(=O)(=O)c1ccccc1[N+](=O)[O-]
inactive: [1] 21.4% | [2] -4.1% | [3] -2.4% | [4] 23.1% | [5] 2.75% | [6] 5.6%

O=C(NO)c1c(F)c(F)c(C(=O)NO)c(F)c1F
inactive: [1] -2.5% | [2] 7.05% | [3] 4% | [4] 11% | [5] 9.65% | [6] 2.1%

CCOC(=O)COc1cc2c(cc1C(C)c1ccc(OCc3ccccc3)c(OC)c1)OCO2 (stereo unspecified)
inactive: [1] -0.95% | [2] -7.55% | [3] -9.7% | [4] 10.6% | [5] -7.4% | [6] -6.3%

Cc1ccc(-c2cc(-c3ccccc3)c(C#N)c(=O)[nH]2)cc1
inactive: [1] 16.1% | [2] 9.4% | [3] 12.6% | [4] 8.55% | [5] 3.8% | [6] 25.6%

Cc1ccc(/C=C/C(=O)C(C)(C)CN2CCCCC2)cc1
inactive: [1] 35.6% | [2] -9.05% | [3] 25.1% | [4] 14.3% | [5] 10% | [6] 17.9%

CSC1NC(c2ccccc2)=C(C#N)C(=O)N1C1OCC(OC(C)=O)C(OC(C)=O)C1OC(C)=O (stereo unspecified)
inactive: [1] -9.1% | [2] -15.6% | [3] -39.2% | [4] 4.75% | [5] 3.4% | [6] -1.5%

C(=C\c1cccs1)/c1csnn1
inactive: [1] 0.7% | [2] 15.7% | [3] 3.45% | [4] 12.8% | [5] -1.75% | [6] -7.55%

COc1cc2ccc3c(c2cc1OC)CCc1cn[nH]c1-3
inactive: [1] 2.05% | [2] 3.4% | [3] 8% | [4] 27.4% | [5] 11.8% | [6] 9.45%

O=C(Nc1nc2ncn(CCNCCn3cnc4nc(NC(=O)c5ccccc5)[nH]c(=O)c43)c2c(=O)[nH]1)c1ccccc1
inactive: [1] -10.2% | [2] 14.1% | [3] 17.5% | [4] 25.9% | [5] 16.8% | [6] 17%

CC(O)(COS(=O)(=O)c1ccccc1)c1ccccc1 (stereo unspecified)
inactive: [1] -8.1% | [2] 0.7% | [3] -8.7% | [4] -14% | [5] 26.7% | [6] -8.4%

CC1=CC(=O)C(=CN2C(=O)/C(=C\c3cccnc3)NC2=S)C(=O)O1
inactive: [1] -21.2% | [2] -12.2% | [3] -18.9% | [4] -20.1% | [5] -3.7% | [6] -21.9%

O=c1c2c(-c3cc(-c4ccccc4)nc4[nH]n(-c5ccccc5)c(=O)c34)cc(-c3ccccc3)nc2[nH]n1-c1ccccc1
inactive: [1] 0.45% | [2] -6.2% | [3] 0.35% | [4] -38.5% | [5] 4.85% | [6] -22.6%

C=CCOC(=O)c1cccc(C(=O)OCC=C)c1
inactive: [1] 12.6% | [2] 23.4% | [3] 40.2% | [4] 19.1% | [5] 34.5% | [6] 33.8%

CCCCCC(N)=O
inactive: [1] 16.6% | [2] -7.05% | [3] 4.25% | [4] 15.2% | [5] 14.8% | [6] 31.8%

Nc1ncnc2c1ncn2C[c-]1[c-][c-][c-][c-]1.[Fe].[c-]1[c-][c-][cH-][c-]1
inactive: [1] -4.95% | [2] -23.8% | [3] -11.9% | [4] -40.7% | [5] -15.7% | [6] -8.8%

O=C(/C=C\c1ccccc1)OC(c1ccccc1)c1ccc(Br)cc1 (stereo unspecified)
inactive: [1] 17.9% | [2] 6.25% | [3] 14.1% | [4] -3.95% | [5] -3.4% | [6] 8%

CC1=CC(O/C=C2\C(=O)OC3C=CCC23)OC1=O (stereo unspecified)
inactive: [1] -1.6% | [2] -32% | [3] 17.4% | [4] 4.05% | [5] -11.6% | [6] 0.55%
